# Source: PubChem (National Center for Advancing Translational Sciences (NCATS))
# An excerpt weighted towards active compounds, which were near 21% of everything screened.
# Pf growth 96h = inhibits malaria parasite growth, 96 h | AID 504834 | 320,000 tested, 6.9% active | P. falciparum luciferase reporter growth, 96 h | Potency, µM (doses to about 28.7 µM), without a hit: at the top dose activity change, negative = inhibition, actives largely listed as inhibitors; active means well fitted inhibition curve with a large enough effect; inconclusive means small, poorly fitted or top-dose-only effect, or another doubt; inactive means no such curve, though single readings can be large or run the other way; further: potency means the concentration at half of the fitted maximal effect; on the % scale 0 is the no-effect control and ±100 the full control effect
#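 Readout is luminescence from an integrated firefly luciferase in P. falciparum. Red cells, 2% hematocrit and 0.05% parasitemia final, were cultured with compound through two parasite generations (96 hours) at 37 C, 5% CO2.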
# Pf growth 48h = inhibits P. falciparum growth in the first generation, 48 h. 310,000 tested, 5.9% active. AID 504832. Potency, µM (highest dose often 28.7 µM), inactives show at the highest dose activity change, negative = inhibition, hits mostly inhibitors. P. falciparum luciferase growth in erythrocytes, 48 h; active means well fitted inhibition curve with a large enough effect; inconclusive means small, poorly fitted or top-dose-only effect, or another doubt; inactive means no such curve, though single readings can be large or run the other way; further: potency means the concentration at half of the fitted maximal effect; on the % scale 0 is the no-effect control and ±100 the full control effect
#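 Luciferase-expressing parasites in RBCs, 2% Hct / 0.1% parasitemia final; RPMI 1640 + 0.5% Albumax; 37 C, 5% CO2, one generation; luminescence read-out, lower signal = inhibition.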
# Shiga toxin inh = Shiga toxin inhibition; Vero cells, Shiga toxin protein synthesis inhibition reporter; inhibition, % at 38.7 µM; 290,000 tested, 9.2% active; AID 2315; in the data active means inhibition mostly above about 28%, no sharp cut-off; inactive means mostly below about 43%; further: 0% is about no effect
# SARS PLpro yeast = SARS-CoV PLP inhibition in yeast; Potency, µM (series often up to 32.9 µM), without a hit: at the top dose activity, positive = growth rescue, usual class: activators; 330,000 tested, 0.19% active; S. cerevisiae expressing SARS-CoV PLpro, growth rescue; further: potency means the concentration at half of the fitted maximal effect; 0% is about no effect; nearly all actives have a fitted effect of over 55% in size
# Cycloheximide cs = affects cycloheximide protein synthesis inhibition readout, counter-screen. cell reporter, cycloheximide protein synthesis inhibition counterscreen. max response, %. 300,000 tested, 12% active; in the data active means max response mostly above about 13%, no sharp cut-off; inactive means mostly below about 14%; further: read at 38.3 µM for the half of the compounds with a filed dose; 0% is about no effect
# NS1 function inh = blocks influenza NS1 protein function. Potency, µM (titrated, usually from 46.1 µM), for inactives: at the highest dose activity, positive = more growth. 270,000 tested, 0.4% active; further: potency means the concentration at half of the fitted maximal effect; actives are rising curves; nearly all actives have a fitted effect of over 50% in size
#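 A cell-based growth assay was used: compounds that relieve NS1-induced slow growth of budding yeast raise OD600. Assay medium was yeast nitrogen base with ammonium sulphate and -URA supplement, pH 6.0, with 2% galactose.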
# The depositor's hits bear a star; u = inconclusive; x = no result shown; [ ] = dose if it differs, or a comment. Unless noted, the call rests on the fitted dose curve.
SMILES,Pf growth 96h,Pf growth 48h,Shiga toxin inh,SARS PLpro yeast,Cycloheximide cs,NS1 function inh
O=C(NC(=S)N1CCCCC1)c1csc([N+](=O)[O-])c1,5.2µM*,15µM*,8,1%,-2,3%
O=C1c2ccccc2NC(c2ccc(O)cc2)N1/N=C/c1ccc(O)cc1 (stereo unspecified),3%,40%,43*,-4%,19*,19%
Cc1csc(SCC(=O)NCCc2ccc(Cl)cc2Cl)n1,53%,2%,3,-40%,10,u
Cc1ccc([N+](=O)[O-])cc1N/C=C/C(=O)c1ccco1,64%,32%,125*,2%,65*,-2%
CCN(c1ccccc1)S(=O)(=O)c1ccc(C(=O)Nc2nnc(C3CC3)o2)cc1,u,9.3µM*,-15,-1%,-3,x
Cc1nc2ccc(NC(=O)c3ccc(S(=O)(=O)N4CCOCC4)cc3)cc2s1,u,6%,13,2%,-2,-2%
O=[N+]([O-])c1ccc(/C=N/n2c(CO)nc3ccccc32)s1,u,4.7µM*,-11,-10%,-6,-2%
COc1ccccc1CCNC(=O)c1nc(-c2cccs2)no1,13%,32%,67*,-2%,29*,x
COc1cc(/C=N/NC(=O)c2ccccn2)ccc1OC(=O)c1ccccc1Br,2.1µM*,44%,71*,-3%,43*,-4%
CCC1=NN2C(=N)/C(=C/c3ccc(OS(=O)(=O)c4ccccc4)cc3)C(=O)N=C2S1,u,u,18,-4%,12,1%
COCCN(C(=O)COC(=O)c1oc2ccc(OC)cc2c1C)c1c(N)n(Cc2ccccc2)c(=O)[nH]c1=O,u,u,-3,2%,1,-2%
CCn1cc(/C=N\NC(=O)c2ccc(Cl)cc2)cn1,0%,5%,15,3%,-4,7%
Cc1cc(C(=O)N/N=C/c2c[nH]c3ccccc23)c(C)o1,3%,54%,26,14%,27*,-10%
CC(C)(C)C(=O)OCc1nc(-c2ccc(C(F)(F)F)cc2)cs1,36%,-6%,32,0%,19*,1%
Cc1ccc(-c2nc(S(=O)(=O)c3ccc(F)cc3)c(SCC(=O)NCC3CCCO3)o2)cc1 (stereo unspecified),0%,8%,-10,-34%,0,9%
Cc1cc(C(=O)COC(=O)c2cnccn2)c(C)n1-c1ccc(Br)cc1,x,x,x,-10%,x,x
O=C(COC(=O)c1ccc2ccccc2n1)c1ccccc1,-10%,-9%,52,2%,46*,x
CC(=O)c1ccccc1NC(=O)COC(=O)c1cc[n+]([O-])cc1,x,x,x,6%,x,x
COc1ccc(-c2cn(CCCOCc3ccccc3)nn2)cc1,u,u,25*,-14%,16*,-32%
CN1CCN(CCOc2ccc(-c3ccccc3)cc2)CC1,u,u,86*,u,46*,-1%
C=CCn1c(SCC(=O)NCCCC)nc2scc(-c3ccco3)c2c1=O,u,13µM*,-3,8%,-1,17%
COc1ccc(C(=O)NNC(=S)NC(=O)c2ccc(OC)cc2)cc1,9.3µM*,-9%,x,-9%,5,-72%
COc1ccc(Cl)cc1N1C(=O)CC(Sc2ccccc2N)C1=O (stereo unspecified),-16%,-1%,-10,1%,0,-4%
CC(C)(C)NC(=O)CCCSc1nc2ccccc2s1,190%,188%,72*,-1%,47*,-4%
O=C1OC(/C=C/c2ccc(Cl)cc2)=NC/1=C/c1ccco1,u,11%,-29,13%,24*,12%
SMILES,Pf growth 96h,Pf growth 48h,Shiga toxin inh,SARS PLpro yeast,Cycloheximide cs,NS1 function inh
Cc1cccc(N=C2NC(=O)C(CO)(CO)S2)c1,u,9%,-7,-2%,1,7%
COc1ccc(-c2nnc(NC(=O)c3ccccc3[N+](=O)[O-])s2)c(OC)c1,6%,-2%,13,-1%,7,5%
Clc1ccc(-c2noc(CCCc3ccccc3)n2)cc1,8%,x,-5,4%,8,3%
CSc1nc2ccc(NC(=O)c3cccs3)cc2s1,x,x,x,-3%,x,x
Cc1nc2ccccc2c(=O)n1NC(=O)CCC(=O)O,-15%,6%,-2,0%,1,4%
O=C1/C(=C/c2ccc(F)cc2)CCC1C1CCCC1 (stereo unspecified),u,86%,75*,-6%,41*,-3%
CCN1C(=O)[C@H]2[C@@H](c3ccc(-c4ccc(OC)cc4)c(OC)c3)N3CCCC[C@@]3(C(=O)OC)[C@H]2C1=O,9.3µM*,12µM*,x,-2%,x,x
Cn1c(=O)c2c(nc(CN3CCc4ccccc4C3)n2Cc2ccc(Cl)cc2)n(C)c1=O,-19%,10%,2,-7%,3,6%
O=C(NN=C1CCCCC1)c1ccccc1-n1cccc1,12%,10%,-2,-2%,-3,9%
CCOc1ccc(C(=O)/C=C/c2ccc(SC)cc2)cc1,u,-8%,2,-8%,19,-54%
Nc1nc(CSCc2ccccc2)nc(N2CCOCC2)n1,x,85%,46*,4%,46*,-2%
Nc1nonc1-n1nnc(C(=O)N/N=C/c2cccc(Cl)c2)c1-c1ccc2c(c1)OCO2,0.033µM*,0.074µM*,-1,0%,-1,17%
CSCCC(NC(=O)c1ccccc1Br)C(=O)NNC(=O)c1ccco1 (stereo unspecified),0%,0%,x,-1%,x,x
CCCN1C(=O)c2cc(C(=O)Nc3ccccc3CC)ccc2C1O (stereo unspecified),10µM*,x,-6,-3%,-5,5%
COc1cccc(N(CC(=O)NC2CCCC2)C(=O)CCC(=O)Nc2cc(C)on2)c1,u,u,-3,-3%,-6,5%
CCOc1ccc(NC(=O)CCC(=O)NNC(=O)COc2ccc(C)cc2Br)cc1,47%,51%,38,-5%,20,-3%
Cc1cc(NC(=O)c2ccccc2F)n(-c2nc3ccccc3[nH]2)n1,23%[5.75 µM],-79%,68,2%,16,-3%
O=C(CSc1nc2ncc(Cl)cc2[nH]1)N1CCOCC1,x,x,x,6%,x,x
O=C(CCC1CCCCC1)NCCN1C2=NC[C@@H](Cc3ccccc3)N2C[C@H]1Cc1ccc(O)cc1,2.3µM*,u,-7,1%,-1,1%
CC(OC(=O)Cc1ccc(F)cc1)C(=O)NCc1ccc2c(c1)OCO2 (stereo unspecified),14%,4%,x,-3%,x,x
CC(=O)c1ccc(N2C(=O)[C@@H]3C(C(=O)CCN4C(=O)c5ccccc5C4=O)=NN[C@@H]3C2=O)cc1,2.3µM*,-2%,-13,14%,1,u
